Compound activity deposited in PubChem by Broad Institute.
aSyn 5UTR act: Activators working through SNCA 5'UTR binding (MLPCN); 300,000 compounds, 7.1% hits; alpha-synuclein 5'UTR reporter, activators screen; activity score, % (tested at 7.5 µM), hits read low; in the data active means activity score below about -60%
Numbers without * were called inactive. These entries were drawn from the full list.

What do the screens show for `O=c1c2[nH]c3ccc(F)cc3c2ncn1C1CCCCC1`?
aSyn 5UTR act: -82*

Results for Cc1cccc(NC(=S)NC(=O)c2ccc(Br)o2)c1C ?
aSyn 5UTR act: -74*

How did Cc1ccc(C(=O)C(C)OC(=O)c2ccccc2[N+](=O)[O-])cc1 (stereo not drawn) do in these assays?
aSyn 5UTR act: -158*

How did COc1ccc(-n2ncc3c(NCc4ccccn4)ncnc32)cc1 do in these assays?
aSyn 5UTR act: -128*

Results for COCCn1c(/C=C/c2ccccc2)nc2ccccc21 ?
aSyn 5UTR act: -156*

Results for COc1ccc2o/c(=N/NC(=O)c3cccs3)c(C(N)=O)cc2c1 ?
aSyn 5UTR act: -157*

What do the screens show for `C#CCOc1ccc(C2C3=C(COC3=O)Nc3cc4c(cc32)OCO4)cc1OC` (stereo not drawn)?
aSyn 5UTR act: 132

What do the screens show for `O=C(Cc1sc(Nc2ccccc2)nc1-c1ccccc1)NCc1ccccn1`?
aSyn 5UTR act: -182*

How did Cc1[nH]nc(SCC(=O)N2CCCCC2)c1[N+](=O)[O-] do in these assays?
aSyn 5UTR act: -92*

How did Cc1csc(NC(=O)c2ccoc2C)n1 do in these assays?
aSyn 5UTR act: -191*

Results for Cc1ccc2c(Cl)c(C(=O)Nc3ccc4c(c3)OCO4)sc2c1 ?
aSyn 5UTR act: -148*

How did Cc1ccc(Cl)c(OCC(=O)Nc2sc(C)c(C)c2C#N)c1 do in these assays?
aSyn 5UTR act: -68*

Results for O=C(NCc1ccco1)c1cccc(-c2nnc(-c3ccccc3)o2)c1 ?
aSyn 5UTR act: -71*

How did Cc1ccc(CC(=O)Nc2cccc(C)n2)cc1 do in these assays?
aSyn 5UTR act: -172*

What do the screens show for `CN(C(=O)c1cc(-c2ccc3c(c2)OCO3)on1)c1ccccc1`?
aSyn 5UTR act: -167*

How did COc1ccc(-c2c(C#N)c(N)nc(Sc3ccc(Cl)cc3)c2C#N)cc1 do in these assays?
aSyn 5UTR act: 57

How did O=C(O)CC(=O)Nc1ccc(Oc2ccc(C(F)(F)F)cn2)c(Cl)c1 do in these assays?
aSyn 5UTR act: 65

What do the screens show for `CC(C)(C)C(=O)Nc1ccc(-c2cc3cc(Cl)ccc3o2)cc1`?
aSyn 5UTR act: -124*

How did CC(CS(=O)(=O)c1ccccc1[N+](=O)[O-])N1CCOCC1 (stereo not drawn) do in these assays?
aSyn 5UTR act: -70*

How did CC(=O)Nc1nc2ccccc2n1Cc1ccc(Cl)cc1 do in these assays?
aSyn 5UTR act: 51

What do the screens show for `N#C/C(=C/c1ccc(O)c(O)c1)c1nc2ccccc2[nH]1`?
aSyn 5UTR act: -148*

Results for Cc1ccc(N(C)C(=O)c2ccc3c(Cl)c4c(nc3c2)CCC4)cc1C ?
aSyn 5UTR act: -136*

What do the screens show for `O=C1OC(c2ccccc2)/C(=C(/O)c2ccccc2)C1=O` (stereo not drawn)?
aSyn 5UTR act: -64*

What do the screens show for `Cc1ccc(NC(=O)/C(Cl)=C/c2ccccc2)cc1C`?
aSyn 5UTR act: -156*

What do the screens show for `CCN1CCN(c2ccc(NC(=O)c3ccco3)cc2Cl)CC1`?
aSyn 5UTR act: -112*

How did CC(=O)Nc1ccc(O)c(-c2nc3ccccc3s2)c1 do in these assays?
aSyn 5UTR act: -326*

What do the screens show for `COc1ccc(CC(=O)N2CCC(c3ccccc3)C2)cc1` (stereo not drawn)?
aSyn 5UTR act: -65*

Results for O=C(N/N=C/c1ccc(N2CCOCC2)s1)c1ccccc1Cl ?
aSyn 5UTR act: -116*

How did COc1cccc(CNc2nc3nc(C)c(Cl)c(C)n3n2)c1 do in these assays?
aSyn 5UTR act: -95*

What do the screens show for `Cc1cccc(NC(=O)c2ccc([N+](=O)[O-])s2)n1`?
aSyn 5UTR act: -88*

Results for Cc1nc(NC(=O)CCc2ccccc2)ccc1Br ?
aSyn 5UTR act: -145*

How did Cc1cc(NC(=O)c2cnn3cccnc23)no1 do in these assays?
aSyn 5UTR act: -83*

How did Nc1ccc(Oc2cc(N)cc(Oc3ccccc3)c2)cc1 do in these assays?
aSyn 5UTR act: -173*

Results for COc1cc(/C=C/c2nnc3c4ccccc4ncn23)cc(OC)c1OC ?
aSyn 5UTR act: -80*

Results for Cc1nnc(SCc2ccc(F)cc2Cl)s1 ?
aSyn 5UTR act: -81*

What do the screens show for `O=c1[nH][nH]c(C(F)(F)F)c1C=Nc1ccc(Cl)cc1`?
aSyn 5UTR act: -71*

Results for S=C(Nc1ccc(Cl)cc1)c1nc2ccccc2[nH]1 ?
aSyn 5UTR act: -79*

What do the screens show for `O=C(Nc1cc2c(cc1Br)OCCCO2)c1ccccc1`?
aSyn 5UTR act: -104*

Results for O=C(Nc1cccc(-c2nc3ccccc3s2)c1)c1cccs1 ?
aSyn 5UTR act: -63*

Results for CCCCc1c(C)c(C#N)c2nc3ccccc3n2c1Cl ?
aSyn 5UTR act: 109

How did Cc1ccc(C(=O)/C=C2/NC(=O)CS2)cc1 do in these assays?
aSyn 5UTR act: -103*

Results for Cn1c(/C=C/c2ccc(Cl)cc2Cl)c([N+](=O)[O-])c(=O)n(C)c1=O ?
aSyn 5UTR act: -204*

What do the screens show for `C/C(CC(=O)NC1CCCCC1)=N\NC(=O)c1ccccn1`?
aSyn 5UTR act: -132*

Results for COc1ccc(-c2coc3cc4oc(=O)c5ccccc5c4cc23)cc1F ?
aSyn 5UTR act: 81

Results for C(=N\NC1=Nc2cccc3cccc1c23)/c1ccccc1 ?
aSyn 5UTR act: -256*

How did Cc1cc2ncc(-c3ccc(Cl)cc3)cn2n1 do in these assays?
aSyn 5UTR act: -84*

How did O=C(COC(=O)c1ccccc1NCc1ccco1)Nc1ccc2c(c1)OCO2 do in these assays?
aSyn 5UTR act: -67*

Results for Cn1c(NC(=O)/C=C/c2ccc(Cl)c(Cl)c2)cc(=O)n(C)c1=O ?
aSyn 5UTR act: -181*

How did CCOC(=O)C(Nc1ccc2ccccc2c1)C(=O)OCC do in these assays?
aSyn 5UTR act: -138*

Results for CCCC(=O)c1ccc(N2CCCCC2)c(F)c1 ?
aSyn 5UTR act: -126*

How did Cc1ccc(O)c(NC(=O)c2noc(C(C)C)c2[N+](=O)[O-])c1 do in these assays?
aSyn 5UTR act: -86*

What do the screens show for `O=C(O)Cc1sc(N/N=C\c2ccccc2)nc1-c1ccccc1`?
aSyn 5UTR act: -256*

How did Cc1ccc2nc(N(CCCN(C)C)C(=O)c3cc(-c4cccs4)nc4ccccc34)sc2c1 do in these assays?
aSyn 5UTR act: 67

Results for Cc1ccc(NC(=O)ON=C2CCCC2)cc1 ?
aSyn 5UTR act: -205*

How did CC(C)(C)c1ccc(/C=C/C(=O)Nc2ccncc2)cc1 do in these assays?
aSyn 5UTR act: -77*

Results for CCc1cccc(NC(=O)Nc2cccs2)c1 ?
aSyn 5UTR act: -243*

What do the screens show for `Cc1nc(-c2ccccn2)sc1C(=O)Nc1ccc(F)cc1F`?
aSyn 5UTR act: -127*

Results for C/C(=N\NC(=O)c1nnn(-c2nonc2N)c1CN1CCc2ccccc21)c1ccccc1O ?
aSyn 5UTR act: 75

How did Clc1ccccc1OCc1nc(-c2ccc(Br)o2)no1 do in these assays?
aSyn 5UTR act: -83*

How did COc1ccc(S(=O)(=O)/N=C2\C=C(Nc3ccc(O)cc3)C(=O)c3ccccc32)cc1 do in these assays?
aSyn 5UTR act: 100

How did O=C1NC(c2ccc3c(c2)OCO3)Nc2ccccc21 (stereo not drawn) do in these assays?
aSyn 5UTR act: -180*

What do the screens show for `O=C(NCc1cccs1)c1nc2c(nnn2Cc2ccccc2Cl)c(=O)[nH]1`?
aSyn 5UTR act: 77

Results for CC(C)c1ccc(C(O)Cc2nc3ccccc3n2C)cc1 (stereo not drawn) ?
aSyn 5UTR act: -102*

Results for Cc1c(O)ccc(/C(Cc2ccc3ccccc3n2)=N\N)c1O ?
aSyn 5UTR act: -64*

How did O=C1c2ccccc2NC(c2ccccn2)N1c1ccc(Cl)cc1 (stereo not drawn) do in these assays?
aSyn 5UTR act: -138*

Results for Cc1ccc(/C=N/NC(=O)c2nnn(-c3nonc3N)c2-c2cccs2)cc1 ?
aSyn 5UTR act: 69
